Source: PubChem (National Center for Advancing Translational Sciences (NCATS))
D3 antag: D3 dopamine receptor (human) antagonism. P35462. D3R cells, DiscoveRx beta-arrestin luminescence, antagonist mode; active compounds read low. max response, negative = inhibition, %. actives 2.5% (n = 360,000); in the data active = max response below about -50%; inconclusive = no clear call, values can overlap the other calls
Target sequence (P35462 whole entry, looked up): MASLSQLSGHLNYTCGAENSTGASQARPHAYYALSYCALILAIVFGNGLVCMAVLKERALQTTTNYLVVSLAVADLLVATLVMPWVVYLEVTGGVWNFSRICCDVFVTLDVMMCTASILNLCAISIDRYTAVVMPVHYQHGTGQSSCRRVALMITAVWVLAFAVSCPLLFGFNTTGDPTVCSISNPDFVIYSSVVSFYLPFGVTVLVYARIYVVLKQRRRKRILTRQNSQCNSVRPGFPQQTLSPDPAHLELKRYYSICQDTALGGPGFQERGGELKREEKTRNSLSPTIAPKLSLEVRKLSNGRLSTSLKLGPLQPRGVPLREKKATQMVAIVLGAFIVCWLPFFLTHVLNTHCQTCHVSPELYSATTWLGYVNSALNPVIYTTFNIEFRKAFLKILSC
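Cells expressing the human receptor were seeded at 1500 cells/well, incubated overnight at 37 degrees C in 5% CO2, then exposed to library compounds with dopamine controls for 90 minutes at 37 degrees C before luminescent detection.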
TDP1 cell noCPT: qHTS for Inhibitors of human tyrosyl-DNA phosphodiesterase 1 (TDP1): qHTS in cells in absence of CPT; DT40 Tdp1-/- hTDP1 cells, no CPT, ATP luminescence, 48 h; Potency, µM (top dose mostly 46.2 µM), actives largely listed as inhibitors; actives 15% (n = 420,000); also: nearly all actives have a fitted effect of over 55% in size
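Camptothecin absent (DMSO only). Human TDP1-complemented DT40 knockout cells, 400 cells/well, 37 °C for minimum 48 hr; ATP measured via CellTiter-Glo, 30 min dark incubation, luminescence.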
D3 ag: activates the human D3 dopamine receptor | P35462 | D3R DiscoveRx beta-arrestin cells, luminescence, 90 min | max activation, % | actives 0.58% (n = 410,000); in the data active = max activation above about 30%
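Cells at 1500/well, incubated overnight, then treated with pinned compounds (dopamine as control) for 90 min at 37 degrees C. DiscoveRx reagent added for 30 - 60 minutes at room temperature; luminescence read.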
DT40 TDP1 CPT: DT40-hTDP1 cell growth loss with CPT | Potency, µM (doses to about 46.2 µM), hits mostly inhibitors | chicken DT40 Tdp1-/-;hTDP1 cells + 20 nM CPT, ATP luminescence, 48 h | actives 12% (n = 420,000); also: nearly all actives have a fitted effect of over 55% in size
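Chicken DT40 Tdp1-/- cells stably complemented with human TDP1 were seeded at 400 cells/well in medium containing 20 nM camptothecin, exposed to pin-transferred compounds, and grown at 37 °C for at least 48 hr. Viability was read as ATP luminescence.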
ClpP mod: qHTS Assay for Activators of ClpP. ATP-dependent Clp protease proteolytic subunit (Bacillus subtilis (strain 168)), P80244. purified B. subtilis ClpP, FRET peptide cleavage, 20 min. Potency, µM (titrated, usually from 57.5 µM). actives 1.9% (n = 340,000). AID 651965, 2013; active = well fitted falling curve with a large enough effect; inconclusive = small, poorly fitted or top-dose-only effect; inactive = no such curve, though single readings can be large or run the other way; also: the source files actives as falling curves though it sought activators and does not explain the sign; nearly all actives have a fitted effect of over 65% in size
Target sequence (P80244 whole entry, looked up): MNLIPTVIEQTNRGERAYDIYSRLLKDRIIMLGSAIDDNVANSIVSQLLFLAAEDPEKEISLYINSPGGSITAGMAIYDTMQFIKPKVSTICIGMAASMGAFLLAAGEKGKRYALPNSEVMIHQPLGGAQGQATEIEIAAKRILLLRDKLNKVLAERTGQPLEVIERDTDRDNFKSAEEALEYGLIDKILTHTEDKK
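Buffer: 100 mM Tris/HCl pH8, 100 mM KCl, 0.05% low protease BSA, 2.5% glycerol, 0.01% Tween-20. ClpP 10 microg/mL final; 20 min RT; delta FRET normalized to ADEP and DMSO controls.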
IL-1B inflam inh: inflammasome signaling inhibition, IL-1 beta readout; activity change, % at 57.5 µM; AID 743279; THP-1 LPS/ATP IL-1B secretion, AlphaLISA, 16 h; active compounds read low; actives 4.7% (n = 360,000); in the data active = activity change below about -50%; inconclusive = mostly about -30% to -49%
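THP-1 cells pretreated 1 hr with compounds (up to 57.5 uM final), then stimulated with LPS (250 ng/mL final) plus ATP (1.25 mM final); secreted IL-1B measured by AlphaLISA after 16 hr, decreased signal indicating inhibition.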
A number is an active result; [ ] = remark or other dose. This is a sample that favours compounds with a hit; in the whole collection about 21% have one here. Unless noted, calls follow the shape of the dose curve; as a rule, active = well fitted inhibition curve with a large enough effect; inconclusive = small, poorly fitted or top-dose-only effect; inactive = flat fitted curve, though single readings scatter.

`CCCCCCCCCCCCCCCC(=O)N[C@@H](COP(=O)(O)O)C(=O)O` gave TDP1 cell noCPT inactive[4.12 µM] and DT40 TDP1 CPT inactive[4.12 µM].
For CCNC(=O)n1cc(-n2cncn2)c(-c2ccccc2)n1 the results were D3 antag inactive, TDP1 cell noCPT inactive, D3 ag inactive, DT40 TDP1 CPT inactive and IL-1B inflam inh inactive.
Cc1ccc(Nc2cc(Cl)nc(N)n2)c([N+](=O)[O-])c1 was read as D3 antag inactive, TDP1 cell noCPT inactive, D3 ag inactive, DT40 TDP1 CPT inactive and IL-1B inflam inh inactive.
For Cc1cccc(CNc2cc(-c3ccc(C(=O)N(C)C)cc3)ncn2)c1 the results were TDP1 cell noCPT inactive and DT40 TDP1 CPT inactive.
Screening Cc1cc(F)ccc1S(=O)(=O)Nc1ccc2oc3c(c2c1)CC(C)CC3 (stereo not drawn) returned TDP1 cell noCPT inconclusive, D3 ag inactive, DT40 TDP1 CPT inconclusive and ClpP mod inactive.
`O=C(Nc1ccc(F)c(Cl)c1)Nc1csc2ccccc12` gave D3 antag inactive, TDP1 cell noCPT 3.7µM, D3 ag inactive, DT40 TDP1 CPT 5.2µM and IL-1B inflam inh -70.
For Oc1ccccc1/C=N/Nc1ccnc(SCc2ccccc2)n1 the results were D3 antag -69, TDP1 cell noCPT 0.082µM, D3 ag inactive, DT40 TDP1 CPT 0.065µM, ClpP mod inactive and IL-1B inflam inh inactive.
Screening CS(=O)(=O)c1cccc(NC(=O)C2CCCN2S(=O)(=O)c2ccc(F)cc2)c1 (stereo not drawn) returned D3 antag inactive, TDP1 cell noCPT inactive, D3 ag inactive, DT40 TDP1 CPT inactive and IL-1B inflam inh inactive.
O=C1c2ccccc2C(=O)N1c1ccc(O)cc1 was read as TDP1 cell noCPT inactive, DT40 TDP1 CPT inactive and ClpP mod inactive.
`CCCCC(=O)Nc1ccc2c(c1)nc(CN1CCN(C(=O)OCC)CC1)n2C` gave D3 antag inactive, TDP1 cell noCPT inactive, D3 ag inactive, DT40 TDP1 CPT inconclusive, ClpP mod inactive and IL-1B inflam inh inactive.
For COc1ccc(N2CCN(C(=O)c3cccc(S(=O)(=O)N4CCCc5ccccc54)c3)CC2)cc1 the results were D3 antag inactive, TDP1 cell noCPT inconclusive, D3 ag inactive, DT40 TDP1 CPT inconclusive, ClpP mod inactive and IL-1B inflam inh inactive.
For Cc1cc(C)c(S(=O)(=O)c2ccccc2)c(Cl)n1 the results were D3 antag inactive, TDP1 cell noCPT inactive, D3 ag inactive, DT40 TDP1 CPT inactive, ClpP mod 14µM and IL-1B inflam inh inactive.
`O=C(Cn1nc(C(=O)O)c2ccccc2c1=O)Nc1cccc(S(=O)(=O)N2CCCCC2)c1` gave D3 antag inactive, TDP1 cell noCPT inactive, D3 ag inactive, DT40 TDP1 CPT inactive and IL-1B inflam inh inactive.
O=C(OC1CCCCC1)c1ccc(NC(=O)C2CCCCC2)cc1 was read as D3 antag inactive, TDP1 cell noCPT 21µM, D3 ag inactive, DT40 TDP1 CPT inconclusive, ClpP mod inactive and IL-1B inflam inh inactive.
CC(C)N(CCNC(=O)c1oc(=O)c2ccccc2c1-c1ccccc1)Cc1ccco1 was read as D3 antag inactive, TDP1 cell noCPT inconclusive, D3 ag inactive, DT40 TDP1 CPT inactive and IL-1B inflam inh inactive.
For O=C(NCc1cccnc1)c1ccc(NC(=O)c2ccc(Br)cc2)cc1 the results were D3 antag inactive, TDP1 cell noCPT 15µM, D3 ag inactive, DT40 TDP1 CPT 9.2µM, ClpP mod inactive and IL-1B inflam inh inactive.
Cc1ccc(C(=O)OCC(=O)N2CCC(c3ccccc3)=N2)cc1 was read as D3 antag inactive, TDP1 cell noCPT inconclusive, D3 ag inactive, DT40 TDP1 CPT inconclusive and IL-1B inflam inh -85.
`COC(=O)c1sccc1S(=O)(=O)N1CCN(c2cccc(C)c2C)CC1` gave TDP1 cell noCPT 23µM, D3 ag inactive, DT40 TDP1 CPT inconclusive and ClpP mod inactive.
Cc1ccccc1NC(=O)C1Cc2ccccc2CN1C(=O)OCc1ccccc1 (stereo not drawn) was read as D3 antag inactive, TDP1 cell noCPT 21µM, D3 ag inactive, DT40 TDP1 CPT inconclusive, ClpP mod inactive and IL-1B inflam inh inactive.
For COc1cc(C2Nc3ccccc3C(=O)N2Cc2ccccc2)ccc1OCc1ccccc1 (stereo not drawn) the results were TDP1 cell noCPT inconclusive, DT40 TDP1 CPT inconclusive and ClpP mod inactive.
Screening CCOC(=O)C1CCCN(Cc2nc(N)nc(Nc3ccccc3)n2)C1 (stereo not drawn) returned D3 antag -60.5, TDP1 cell noCPT 18.4µM, D3 ag inactive, DT40 TDP1 CPT inconclusive, ClpP mod inactive and IL-1B inflam inh inactive.
For CCc1ccccc1NC(=O)CCNS(=O)(=O)c1ccc2c(c1)CCN2C(=O)C1CC1 the results were TDP1 cell noCPT 18.4µM, D3 ag inactive, DT40 TDP1 CPT inconclusive and ClpP mod inactive.
Screening COc1cccc(NC(=O)CSc2nc3ccccc3c(=O)n2Cc2cccs2)c1 returned D3 antag inactive, TDP1 cell noCPT inconclusive, D3 ag inactive, DT40 TDP1 CPT 21µM, ClpP mod inactive and IL-1B inflam inh inactive.
Screening Nc1c(NCc2ccccc2)c(=O)[nH]c(=O)n1Cc1ccccc1 returned D3 antag inactive, TDP1 cell noCPT 18µM, D3 ag inactive, DT40 TDP1 CPT inconclusive, ClpP mod inactive and IL-1B inflam inh inactive.
Screening CC(C)(C)C(=O)Nc1ccc(-c2nc3ccc(NC(=O)C(C)(C)C)cc3[nH]2)cc1 returned TDP1 cell noCPT 1.2µM, D3 ag inactive, DT40 TDP1 CPT 0.65µM and ClpP mod inactive.
`CCOC(=O)c1ccccc1NC(=O)CCc1nc(-c2ccc(C)cc2)no1` gave TDP1 cell noCPT inactive, D3 ag inactive, DT40 TDP1 CPT inactive and ClpP mod inconclusive.
`Cc1ccc(C(C(=O)NCc2ccccc2)N(Cc2cccs2)C(=O)c2ccc3c(c2)OCCO3)cc1` (stereo not drawn) gave D3 antag inactive, TDP1 cell noCPT 3.7µM, D3 ag inactive, DT40 TDP1 CPT 9.2µM, ClpP mod inactive and IL-1B inflam inh inactive.
